The text below walks through data of PubChem BioAssay (Tox21).

A number with no mark means an inactive call. Inconclusive results are not listed. Activity calls are given as the source filed them. Unless noted, calls follow the shape of the dose curve; as a rule, active = well fitted curve in the direction sought with a large enough effect in the repeat runs; inconclusive = weak or mixed curves; inactive = no such curve, though single readings can be large; an effect the other way counts as inactive or inconclusive.

The target in experiment [1] is Progesterone receptor (Homo sapiens) (UniProt P06401). Kind of experiment: qHTS assay to identify small molecule agonists of the progesterone receptor (PR) signaling pathway (AID 1346784; calls by dose curve; also: nearly all actives have a fitted effect of over 30% in size). In outline: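 PR-UAS-bla HEK 293T cells (beta-lactamase reporter under UAS) in 2% charcoal-stripped FBS, dosed with 23 nL compound after 6 hr, incubated 16hr at 37C. LiveBLAzer B/G FRET substrate added, fluorescence read after 2 hours.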
Sequence of Progesterone receptor (Homo sapiens) (P06401 whole entry, looked up): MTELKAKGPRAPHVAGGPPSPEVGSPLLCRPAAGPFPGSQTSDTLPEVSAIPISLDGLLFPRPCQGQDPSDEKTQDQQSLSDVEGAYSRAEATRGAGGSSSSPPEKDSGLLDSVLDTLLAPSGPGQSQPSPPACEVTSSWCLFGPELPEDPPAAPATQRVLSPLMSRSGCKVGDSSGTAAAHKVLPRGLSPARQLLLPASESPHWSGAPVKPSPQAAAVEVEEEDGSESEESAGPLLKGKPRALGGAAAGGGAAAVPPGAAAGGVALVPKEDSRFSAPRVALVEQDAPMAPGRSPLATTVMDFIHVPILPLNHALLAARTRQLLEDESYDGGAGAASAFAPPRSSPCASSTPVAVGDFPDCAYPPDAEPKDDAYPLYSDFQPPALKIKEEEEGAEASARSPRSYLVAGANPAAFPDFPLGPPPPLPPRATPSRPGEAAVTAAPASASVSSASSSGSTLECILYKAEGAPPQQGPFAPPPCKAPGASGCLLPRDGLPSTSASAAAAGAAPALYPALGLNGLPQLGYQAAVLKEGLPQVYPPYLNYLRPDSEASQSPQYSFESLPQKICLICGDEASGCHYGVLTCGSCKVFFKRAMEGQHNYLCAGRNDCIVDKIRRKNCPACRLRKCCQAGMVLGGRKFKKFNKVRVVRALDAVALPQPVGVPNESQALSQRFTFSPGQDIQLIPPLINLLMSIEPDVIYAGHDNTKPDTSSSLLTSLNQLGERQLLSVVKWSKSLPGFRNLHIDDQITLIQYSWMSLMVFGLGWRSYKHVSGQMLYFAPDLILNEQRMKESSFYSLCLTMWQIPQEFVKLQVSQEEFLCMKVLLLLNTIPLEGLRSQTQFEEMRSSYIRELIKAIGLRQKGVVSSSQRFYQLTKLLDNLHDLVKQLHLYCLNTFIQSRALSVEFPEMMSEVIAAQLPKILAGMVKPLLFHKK
Background: qHTS replaces the single test concentration by a dilution series.

Experiment [2] shares this target. Kind of experiment: qHTS assay to identify small molecule antagonists of the progesterone receptor (PR) signaling pathway (AID 1346795; active = well fitted inhibition curve with a large enough effect in the signal ratio in the repeat runs, not every such curve was filed as active; the % refers to the signal ratio). In a few lines:
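PR-UAS-bla HEK293T cells with beta-lactamase reporter under UAS control, in 2% charcoal-stripped FBS, treated with compounds plus 1 nM promegestone (R5020, final) for 16 hr at 37C. Read-out: FRET beta-lactamase substrate fluorescence after 2 hr at room temperature.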

Experiment [3] in a line: qHTS assay to identify small molecule antagonists of the progesterone receptor (PR) signaling pathway - cell viability counter screen (AID 1346798). Also: series mostly up to about 92 µM; nearly all actives have a fitted effect of over 50% in size. In a few lines:
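PR-UAS-bla HEK293T cells, 3,000/well in 2% charcoal-stripped FBS medium, dosed with compounds plus R5020 agonist and incubated 16 h at 37C. Viability then measured in the same wells by CellTiter-Glo luminescence after 30 min at RT.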

The nature of experiment [4]: qHTS assay to identify small molecule agonists of the progesterone receptor (PR) signaling pathway - cell viability counter screen (AID 1346799; calls by dose curve; also: nearly all actives have a fitted effect of over 45% in size). In outline: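 Counter screen in the PR-UAS-bla HEK293T wells (2% charcoal-stripped FBS, 16 h compound exposure at 37 C) after the bla read. CellTiter-Glo added, 30 min at room temperature, luminescence read as cell viability.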

Experiment [5] can be described thus: qHTS assay to identify small molecule antagonists of the TGF-beta/Smad signaling pathway - cell viability counter screen (AID 1346824). Also: nearly all actives have a fitted effect of over 50% in size. In a few lines: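 SBE-bla HEK 293T cells were plated overnight at 37 C, then given compounds in DMSO plus TGF-beta1 (added as 0.25 ng/mL solution) for 5 hr. After the bla read, CellTiter-Glo was added to the same wells and luminescence read after 30 min at room temperature.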

Experiment [6] in a line: qHTS assay to identify small molecule agonists of the TGF-beta/Smad signaling pathway - cell viability counter screen (AID 1346829). Also: top concentration of the series differs between compounds; nearly all actives have a fitted effect of over 45% in size. In a few lines: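 HEK 293T SBE-bla line, 5 hr compound exposure at 37 C, multiplexed CellTiter-Glo viability read by luminescence.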
The nature of experiment [7]: qHTS assay to identify small molecule agonists of the TGF-beta/Smad signaling pathway (AID 1346859; active = well fitted activation curve with a large enough effect in the signal ratio in the repeat runs, not every such curve was filed as active; the % refers to the signal ratio; also: series mostly up to about 77 µM). In a few lines: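 SBE-bla HEK293T cells plated overnight, then compound exposure for 5 h at 37 C. Beta-lactamase reporter read with LiveBLAzer B/G FRET substrate after 2 h at room temperature, fluorescence at 405 nm excitation, 460/530 nm emission.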
For experiment [8], the target named is Thyrotropin-releasing hormone receptor (Homo sapiens) (UniProt P34981). Kind of experiment: qHTS assay to identify small molecule antagonists of the thyrotropin-releasing hormone receptor (TRHR) signaling pathway (AID 1346877; active = well fitted inhibition curve with a large enough effect in the repeat runs, not every such curve was filed as active; also: series mostly up to about 51 µM). In a few lines: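 Kinetic fluorescence (3 min, 1 s resolution) following stimulation with TRH at 1 nM final; HEK293 cells bearing human TRHR; 5 min compound preincubation at RT; concentration-response over 15 points, triplicates.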
Sequence of Thyrotropin-releasing hormone receptor (Homo sapiens) (P34981 whole entry, looked up): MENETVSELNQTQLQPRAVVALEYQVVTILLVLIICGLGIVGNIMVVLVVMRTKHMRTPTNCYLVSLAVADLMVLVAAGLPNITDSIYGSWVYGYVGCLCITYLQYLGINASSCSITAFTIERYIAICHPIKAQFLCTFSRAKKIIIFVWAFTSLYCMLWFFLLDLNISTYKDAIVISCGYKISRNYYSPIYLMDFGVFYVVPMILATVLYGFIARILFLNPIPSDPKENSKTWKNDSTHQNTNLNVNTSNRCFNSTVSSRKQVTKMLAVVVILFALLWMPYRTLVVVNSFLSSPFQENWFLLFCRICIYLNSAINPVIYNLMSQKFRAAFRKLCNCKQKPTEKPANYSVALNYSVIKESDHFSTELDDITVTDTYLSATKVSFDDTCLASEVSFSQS

For experiment [9] the target is unchanged. Put plainly: qHTS assay to identify small molecule agonists of the thyrotropin-releasing hormone receptor (TRHR) signaling pathway (AID 1346891; calls by dose curve; also: series mostly up to about 58 µM). In outline: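 HEK293 cells expressing TRHR plated 18 h at 37 C/5% CO2, calcium dye-loaded 2 h at 37 C, then compound added (agonist mode); kinetic calcium fluorescence read 3 min at 1 s intervals; 15 concentrations in triplicate.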

Experiment [10] can be described thus: Human pregnane X receptor (PXR) small molecule agonists, qHTS cell viability counter screen (AID 1346977). Also: nearly all actives have a fitted effect of over 50% in size. In outline:
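PXR-Luc HepG2 cells (2,000/well, 5% charcoal-stripped FBS) preincubated 5 hr, then exposed to compounds 24 hr at 37 C. Viability read in the same wells by CellTiter-Fluor fluorescence, reagent added at 23 hr, 1 hr incubation.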

Experiment [11] in a line: Caspase-3/7 induction in HepG2 cells by small molecules, qHTS assay (AID 1346978). Also: nearly all actives have a fitted effect of over 15% in size. In outline: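 Wild-type HepG2 cells (2,000/well) were settled 5 h at 37 C, 5% CO2, then exposed to compounds in DMSO for 17 h. Caspase-3/7 activity was read by luminescence 30 min after adding Caspase-Glo 3/7 reagent at room temperature.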
The nature of experiment [12]: Caspase-3/7 induction in CHO-K1 cells by small molecules, qHTS cell viability counter screen (AID 1346979). Also: nearly all actives have a fitted effect of over 35% in size. In outline:
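Wild-type CHO-K1 cells (1,500/well) treated with compound after 5 h plating; after 16 h at 37C, viability read as CellTiter-Fluor fluorescence following 1 h reagent incubation, in the same wells as the caspase read.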

The nature of experiment [13]: Caspase-3/7 induction in CHO-K1 cells by small molecules, qHTS assay (AID 1346980). Also: nearly all actives have a fitted effect of over 15% in size. In outline:
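Wild-type cells were seeded at 1,500 per well and settled 5 hr at 37 C, 5% CO2, then exposed to DMSO-dissolved compounds for 17 hr. Caspase-Glo 3/7 reagent was added, and luminescence was read after 30min at room temperature.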

Experiment [14] in a line: Caspase-3/7 induction in HepG2 cells by small molecules, qHTS cell viability counter screen (AID 1346981). Also: series mostly up to about 92 µM; nearly all actives have a fitted effect of over 30% in size. In outline:
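In this quantitative HTS counter screen, compounds delivered in DMSO were left on unmodified HepG2 cells for 16 hr at 37 C. Viability was then determined fluorometrically with CellTiter-Fluor, in parallel with caspase-3/7 induction in the same wells.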

Experiment [15] addresses Nuclear receptor subfamily 1 group I member 2 (Rattus norvegicus) (UniProt Q9R1A7). Put plainly: Rat pregnane X receptor (rPXR) activation by small molecules, qHTS assay (AID 1346983). Also: nearly all actives have a fitted effect of over 20% in size. Conditions: rPXR luciferase reporter cells, One-Glo luminescence, 24 h; hits give high values. In outline: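 Cell-based rPXR luciferase reporter assay, 2,000 cells per well, rested 5hr at 37 C before compound addition in DMSO, then 24 hr at 37 C. One-Glo reagent was added and luminescence read after 30 min at room temperature.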

Experiment [16] addresses Cytochrome P450 2C19 (Homo sapiens) (UniProt P33261). Kind of experiment: Cytochrome P450 Family 2 Subfamily C Member 19 (CYP2C19) small molecule antagonists: luciferase reporter qHTS assay (AID 1671197). Also: nearly all actives have a fitted effect of over 65% in size. Also: potency is read from the fitted curve at half-maximal effect. As to activity change, negative = inhibition: series mostly up to about 120 µM. In outline:
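First, compounds are pinned into enzyme-substrate mix and held 10 min at room temperature. Second, NADPH regeneration solution is added and plates incubate 1 h at 37C. Third, detection reagent is added and luminescence read after 20 min.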

Experiment [17] concerns the target Nuclear receptor subfamily 1 group I member 2 (Homo sapiens) (UniProt O75469). Put plainly: Human pregnane X receptor (PXR) small molecule agonists, qHTS assay (AID 1346982). Also: nearly all actives have a fitted effect of over 35% in size. In outline: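 Reporter HepG2 cells expressing PXR-Luc are cultured in charcoal-stripped FBS (5%), treated with compounds for 24 hr at 37 C, and assayed by ONE-Glo luminescence after 30 min at room temperature.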

Experiment [18] deals with Cytochrome P450 2D6 (Homo sapiens) (UniProt P10635). Put plainly: Cytochrome P450 Family 2 Subfamily D Member 6 (CYP2D6) small molecule antagonists: luciferase reporter qHTS assay (AID 1671196). Also: series mostly up to about 120 µM; nearly all actives have a fitted effect of over 50% in size. In a few lines: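 Test chemicals meet CYP2D6 plus proluciferin substrate (10 min, RT); NADPH regenerating solution then drives turnover for 1 h. Detection reagent halts the reaction; luminescence measured after 20 min.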
Sequence of Cytochrome P450 2D6 (Homo sapiens) (P10635 whole entry, looked up): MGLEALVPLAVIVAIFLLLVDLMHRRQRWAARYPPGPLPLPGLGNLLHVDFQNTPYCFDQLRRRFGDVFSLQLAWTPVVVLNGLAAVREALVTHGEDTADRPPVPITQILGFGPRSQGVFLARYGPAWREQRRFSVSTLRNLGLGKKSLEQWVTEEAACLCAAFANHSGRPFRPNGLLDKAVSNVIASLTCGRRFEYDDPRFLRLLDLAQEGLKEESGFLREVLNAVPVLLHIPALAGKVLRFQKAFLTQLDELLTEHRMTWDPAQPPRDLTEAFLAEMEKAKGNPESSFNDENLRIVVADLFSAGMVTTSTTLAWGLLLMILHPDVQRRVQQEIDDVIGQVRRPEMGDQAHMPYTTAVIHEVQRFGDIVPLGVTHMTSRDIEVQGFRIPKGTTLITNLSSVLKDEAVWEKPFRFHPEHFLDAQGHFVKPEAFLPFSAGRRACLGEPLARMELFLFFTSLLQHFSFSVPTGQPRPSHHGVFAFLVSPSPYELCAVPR
For orientation: Reporter assays use an easily measured gene product as a stand-in for the process of interest.

In experiment [19] the target is Nuclear receptor subfamily 1 group I member 2 (Homo sapiens) (UniProt O75469). Kind of experiment: CYP3A4 induction through human pregnane X receptor (PXR) by small molecules, qHTS assay (AID 1346984). Also: nearly all actives have a fitted effect of over 40% in size. In a few lines:
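Induction measured in HepG2-based DPX-2 cells co-expressing human PXR and a CYP3A4 promoter-driven luciferase. After a 24-hour compound exposure, cells received CYP3A4 luciferin substrate at 3uM final for 3 hours, and light output was then recorded.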

For experiment [20] the target is unchanged. Put plainly: Human pregnane X receptor (PXR) activation by small molecules, qHTS assay (AID 1346985). Also: nearly all actives have a fitted effect of over 40% in size. In outline: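 DPX-2 cells (HepG2 co-transfected with a PXR response element and a CYP3A4-promoter luciferase construct) were seeded at 2,000 per well, rested 5 hr at 37C, then exposed to DMSO-dissolved compounds for 24 hr. Activation was read as luciferase luminescence.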
% is scaled to controls: 0 for no effect and ±100 for the full control effect.

Sequence of Cytochrome P450 2C19 (Homo sapiens) (P33261 whole entry, looked up): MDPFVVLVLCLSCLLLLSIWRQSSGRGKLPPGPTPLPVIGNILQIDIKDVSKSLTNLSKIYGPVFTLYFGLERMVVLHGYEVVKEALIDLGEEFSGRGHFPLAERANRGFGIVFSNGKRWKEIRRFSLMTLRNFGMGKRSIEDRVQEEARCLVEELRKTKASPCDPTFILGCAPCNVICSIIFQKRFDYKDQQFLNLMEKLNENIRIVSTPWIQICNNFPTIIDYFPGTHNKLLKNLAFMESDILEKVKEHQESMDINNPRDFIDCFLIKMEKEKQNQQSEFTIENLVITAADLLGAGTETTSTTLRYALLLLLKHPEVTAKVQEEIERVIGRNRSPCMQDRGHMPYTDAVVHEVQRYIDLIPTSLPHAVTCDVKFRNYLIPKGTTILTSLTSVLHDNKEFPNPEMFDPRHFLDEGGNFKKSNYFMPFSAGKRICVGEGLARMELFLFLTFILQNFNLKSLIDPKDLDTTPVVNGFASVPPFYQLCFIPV
Sequence of Nuclear receptor subfamily 1 group I member 2 (Homo sapiens) (O75469 whole entry, looked up): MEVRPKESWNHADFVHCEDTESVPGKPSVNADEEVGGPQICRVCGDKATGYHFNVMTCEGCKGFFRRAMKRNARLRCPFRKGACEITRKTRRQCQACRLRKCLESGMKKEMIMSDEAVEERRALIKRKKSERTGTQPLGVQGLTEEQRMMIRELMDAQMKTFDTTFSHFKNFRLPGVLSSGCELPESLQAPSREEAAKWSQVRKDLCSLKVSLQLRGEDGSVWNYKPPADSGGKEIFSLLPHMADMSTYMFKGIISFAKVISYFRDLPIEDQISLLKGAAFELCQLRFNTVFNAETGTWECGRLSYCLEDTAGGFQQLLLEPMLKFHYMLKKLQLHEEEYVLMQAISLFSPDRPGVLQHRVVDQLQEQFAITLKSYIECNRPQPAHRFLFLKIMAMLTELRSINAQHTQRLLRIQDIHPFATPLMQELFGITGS
Sequence of Nuclear receptor subfamily 1 group I member 2 (Rattus norvegicus) (Q9R1A7 whole entry, looked up): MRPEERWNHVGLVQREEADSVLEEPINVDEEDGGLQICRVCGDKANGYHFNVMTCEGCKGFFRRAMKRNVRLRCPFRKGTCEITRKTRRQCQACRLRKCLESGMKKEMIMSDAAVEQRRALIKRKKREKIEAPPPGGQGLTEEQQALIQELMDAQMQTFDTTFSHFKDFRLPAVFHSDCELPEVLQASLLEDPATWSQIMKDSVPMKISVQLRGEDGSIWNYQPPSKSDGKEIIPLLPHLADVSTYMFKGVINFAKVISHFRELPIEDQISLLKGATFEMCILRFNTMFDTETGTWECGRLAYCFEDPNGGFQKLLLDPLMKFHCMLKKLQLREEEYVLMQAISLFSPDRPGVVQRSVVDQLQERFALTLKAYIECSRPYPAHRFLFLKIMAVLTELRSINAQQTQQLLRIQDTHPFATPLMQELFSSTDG

In the case of `C[N+](C)(C)CC(O)CC(=O)[O-]` (stereo not given), the Potency entry in [1], in experiment [2], in experiment [3], in [4], in experiment [5] and in [10] was “inactive” in each case. Also, the Potency entry in experiment [11], in experiment [12], in experiment [14] and in experiment [16] was “inactive” in each case. Also, the outcome in experiment [6], in experiment [7], in experiment [8], in experiment [9] and in experiment [13] was inactive. For the same compound, the max activation in experiment [15] was 7.16%.
For `Cc1ccc(=O)n(-c2ccccc2)c1`, the Potency entry in experiment [1], in experiment [2], in [3], in experiment [4], in experiment [5] and in experiment [10] was “inactive” in each case. For the same compound, the Potency entry in experiment [11], in experiment [14], in experiment [17] and in [18] was “inactive” each time. Moreover, the result in experiment [6], in [7], in experiment [8], in experiment [9] and in [13] was inactive.
As for `CCCCCCCCCCCCCCCCC`, the Potency entry in experiment [1], in experiment [2], in [3], in experiment [4], in experiment [5] and in experiment [10] was “inactive” each time. The Potency entry in experiment [11], in experiment [12], in experiment [14], in experiment [17], in experiment [18] and in [16] was “inactive” each time. For the same compound, the result in [6], in [7], in [8], in experiment [9] and in experiment [13] was inactive.
On to `C=C[Si](OC(=C)C)(OC(=C)C)OC(=C)C`, for which the Potency entry in experiment [1], in [2], in [3], in [4], in experiment [5] and in [10] was “inactive” each time. The Potency result in experiment [11], in experiment [12], in experiment [17] and in [18] was “inactive” in each case. For the same compound, the call in [6], in experiment [7], in experiment [8], in experiment [9] and in [13] was inactive. The Potency in [16] is 39.9 µM (active).
As to `CCC(=O)OC(C)c1ccccc1` (stereo not given), the Potency result in [1], in [2], in [3], in experiment [4], in experiment [5] and in experiment [10] was “inactive” in each case. Further, the Potency result in [11], in experiment [12], in experiment [14], in [17], in experiment [18] and in experiment [16] was “inactive” throughout. Further, the outcome in [6], in experiment [7], in experiment [8], in [9] and in [13] was inactive.
As to `N[C@@H](C(=O)N[C@@H]1C(=O)N2C(C(=O)O)=C(Cl)CS[C@H]12)c1ccccc1`, the activation is 0.163% [at 8.39 µM] in [1], 1.83% [at 6.97 µM] in [7], -0.0304% [at 5.23 µM] in [9] and -7.63% [at 8.39 µM] in [17]. Also, the results for the activity change, negative = inhibition in experiment [2], in [18] and in experiment [16] were 5.57% [at 8.39 µM], -15.8% [at 10.5 µM] and 33.2% [at 10.5 µM], respectively. Also, the activity change, negative = cytotoxicity was 1.94% [at 8.39 µM] in [3]; -11.1% [at 8.39 µM] in [4]; -0.75% [at 6.97 µM] in experiment [6]; 4.82% [at 8.39 µM] in experiment [10]; 1.61% [at 8.39 µM] in [12]; 4.06% [at 8.39 µM] in [14]. The viability change, negative = cytotoxic in experiment [5] was -15% [at 6.97 µM]. In [8], the activity, negative = inhibition is 1.85% [at 4.65 µM]. For the same compound, the caspase activation in [11] was 0.709% [at 8.39 µM]. Besides, in experiment [13], the caspase-3/7 activation was -1.31% [at 8.39 µM]. Further, in [15], the max activation is -2.39%. In addition, the Potency entry in experiment [19] and in experiment [20] was “inactive” each time.
For the compound `Nc1nc2c(ncn2COC(CO)CO)c(=O)[nH]1`, the Potency entry in experiment [1], in [2], in experiment [3], in experiment [4], in [5] and in experiment [10] was “inactive” in each case. Further, the Potency entry in [11], in experiment [14], in experiment [17], in [19], in experiment [20] and in experiment [18] was “inactive” throughout. In [16], the Potency result is “inactive”. The call in experiment [6], in experiment [7], in experiment [8], in experiment [9] and in experiment [13] was inactive. Moreover, the max activation in experiment [15] is 0.872%.
